Laboratory results: PubChem BioAssay (EPA / NIEHS)
Several values for one entry are separate records, joined by “and”; a condition that tells them apart may be missing. Equal values may be shown once. The source holds several records for some structures; these can differ, active in one and inactive in another. Activity calls are given as the source filed them. The calls were made as follows: active = hit-call score of the fitted dose curve at least 0.9, where 1 is the maximum; inactive = score below 0.9.

Columns and labels:
[1] = read-out: Interleukin-6 (IL6), IL6 (gene 3569); test: BSK_CASM3C_IL6: BioMAP Diversity Plus: CASM3C Assay for Interleukin-6 (IL6) Biomarker Activity for (AID 2283040); conditions: primary human coronary artery smooth muscle cells; actives raise or lower the signal
[2] = read-out: Tissue plasminogen activator (tPA), PLAT (gene 5327); test: BSK_BE3C_tPA: BioMAP Diversity Plus: BE3C Assay for Tissue plasminogen activator (tPA) Biomarker Activity (AID 2283041); conditions: primary human bronchial epithelial cells; actives raise or lower the signal
Procedure, shortened: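 Using human lung primary bronchial epithelial cells, tPA was measured by ELISA 24 h after dosing; data fitted relative to DMSO.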

[3] = read-out: Interleukin-8 (IL8), CXCL8 (gene 3576); test: BSK_CASM3C_IL8: BioMAP Diversity Plus: CASM3C Assay for Interleukin-8 (IL8) Biomarker Activity (AID 2283042); conditions: primary human coronary artery smooth muscle cells; actives raise or lower the signal;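 also: IL-8 protein level quantified by ELISA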
[4] = read-out: Human Leukocyte Antigen - DR isotype (HLADR), HLA-DRA (gene 3122); test: BSK_CASM3C_HLADR: BioMAP Diversity Plus: CASM3C Assay for Human Leukocyte Antigen - DR isotype (HLADR) Biomarker Activity (AID 2283043); conditions: primary human coronary artery smooth muscle cells; actives raise or lower the signal;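 also: cell-surface HLA-DR protein level quantified by ELISA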
[5] = read-out: Macrophage colony-stimulating factor (MCSF), CSF1 (gene 1435); test: BSK_CASM3C_MCSF: BioMAP Diversity Plus: CASM3C Assay for Macrophage colony-stimulating factor (MCSF) Biomarker Activity (AID 2283044); conditions: primary human coronary artery smooth muscle cells; actives raise or lower the signal;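 also: M-CSF protein amount quantified by ELISA after 24 h exposure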
[6] = read-out: Low-density lipoprotein receptor (LDLR), LDLR (gene 3949); test: BSK_CASM3C_LDLR: BioMAP Diversity Plus: CASM3C Assay for Low-density lipoprotein receptor (LDLR) Biomarker Activity (AID 2283045); conditions: primary human coronary artery smooth muscle cells; actives raise or lower the signal;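 also: LDLR protein level on the cell surface quantified by ELISA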
[7] = read-out: Monocyte Chemoattractant Protein-1 (MCP1), CCL2 (gene 6347); test: BSK_CASM3C_MCP1: BioMAP Diversity Plus: CASM3C Assay for Monocyte Chemoattractant Protein-1 (MCP1) Biomarker Activity (AID 2283046); conditions: primary human coronary artery smooth muscle cells; actives raise or lower the signal;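 also: MCP-1 level quantified by ELISA 24 h after dosing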
[8] = BSK_CASM3C_Proliferation: Cell Proliferation Assessment in the BioMAP Diversity Plus: CASM3C Assay (AID 2283047); conditions: primary human coronary artery smooth muscle cells;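 also: sulforhodamine B total protein stain as relative cell number at 560 nm; sub-confluent cells exposed 48 h before staining; fitted both ways against DMSO so gain or loss of cell number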
[9] = read-out: Monokine induced gamma interferon (MIG), CXCL9 (gene 4283); test: BSK_CASM3C_MIG: BioMAP Diversity Plus: CASM3C Assay for Monokine induced gamma interferon (MIG) Biomarker Activity (AID 2283048); conditions: primary human coronary artery smooth muscle cells; actives raise or lower the signal;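 also: MIG protein level measured by ELISA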
[10] = read-out: serum amyloid A (SAA), SAA1 (gene 6288); test: BSK_CASM3C_SAA: BioMAP Diversity Plus: CASM3C Assay for serum amyloid A (SAA) Biomarker Activity (AID 2283049); conditions: primary human coronary artery smooth muscle cells; actives raise or lower the signal;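 also: SAA protein level quantified by ELISA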

Measured: AC50

O=C(Oc1ccccc1)c1ccccc1C(=O)Oc1ccccc1
inactive: all assays above

CC(C)C(=O)OCCc1ccccc1
inactive: all assays above

C=CC(=O)OCCCCCCOC(=O)C=C
active: [1] 14.2 µM | [3] 10.1 µM | [4] 10.5 µM | [5] 18 µM | [6] 20 µM | [7] 34 µM | [8] 20 µM | [9] 23.3 µM
inactive: [2] | [10]

Oc1c(Cl)cc(Cl)c(Cl)c1Cl
active: [1] 0.383 µM
inactive: all other assays above

COc1ccc(C(=O)/C(Br)=C\C(=O)O)cc1
active: [1] 20 µM and 23.2 µM | [2] 4.45 µM | [3] 35.4 µM and 29.1 µM | [4] 6.86 µM and 20.6 µM | [5] 20 µM and 29.7 µM | [6] 13.2 µM and 26.7 µM | [7] 30 µM and 31.1 µM | [8] 4.88 µM and 24.3 µM | [9] 29.2 µM and 31 µM | [10] 11.4 µM
inactive: [2] | [10]

CC1(C)CC(O)CC(C)(C)N1[O]
inactive: all assays above

CCCCCCCCCCCC(C)=O
active: [5] 35.9 µM | [7] 36.8 µM | [8] 20 µM
inactive: all other assays above

CC(CCC(=O)O)(c1ccc(O)cc1)c1ccc(O)cc1
inactive: all assays above

Nc1cccc(N)n1
inactive: all assays above

COC(OC)(C(=O)c1ccccc1)c1ccccc1
inactive: all assays above

c1ccc(Nc2cccc3ccccc23)cc1
active: [1] 13.4 µM and 12.9 µM | [2] 30.6 µM and 32.2 µM | [5] 20 µM and 149 nM | [7] 29.9 µM and 28.9 µM | [8] 7.17 µM and 25.9 µM
inactive: all other assays above

C=CC(=O)OCC(C)OCC(C)OCC(C)OC(=O)C=C (stereo not given)
active: [1] 16.1 µM | [4] 14.9 µM | [5] 25.2 µM | [7] 20 µM | [8] 20 µM | [9] 29.1 µM | [10] 5.95 µM
inactive: [2] | [3] | [6]

O=C(O)C(F)(F)C(F)(F)C(F)(F)C(F)(F)C(=O)O
inactive: all assays above

C[N+](C)(C)CCCNS(=O)(=O)C(F)(F)C(F)(F)C(F)(F)C(F)(F)C(F)(F)C(F)(F)C(F)(F)C(F)(F)F
inactive: [1] | [3] | [4] | [5] | [7] | [8] | [9] | [10]
active: [2] 17.1 µM and 18.5 µM | [5] 16.8 µM | [6] 19.5 µM and 26.4 µM | [10] 7.89 µM

CC(C)c1cccc(C(C)C)c1N
inactive: all assays above

CCCCCCCCCCCC(=O)N(C)CC(=O)O
active: [9] 30.9 µM
inactive: [1] | [2] | [3] | [4] | [5] | [6] | [7] | [8] | [9] | [10]

CCCCCC1=CCCC1=O
inactive: all assays above

Oc1ccc(/C=C/c2cc(O)cc(O)c2)cc1
active: [1] 13.6 µM | [8] 10.5 µM | [10] 15.9 µM
inactive: all other assays above

CC=C(C)C=CC=C(C)C
active: [2] 3.97 µM | [4] 3.97 µM | [5] 0.46 µM | [8] 24 µM
inactive: all other assays above

CC(Cl)COP(=O)(OCC(C)Cl)OCC(C)Cl (stereo not given)
active: [8] 0.159 µM
inactive: all other assays above

Cc1ccc([N+](=O)[O-])cc1N
inactive: all assays above

O=C1CCCCCCCCCCC1
inactive: all assays above

CC(c1cc(C(C)(C)C)cc(C(C)(C)C)c1O)c1cc(C(C)(C)C)cc(C(C)(C)C)c1O
inactive: all assays above

Clc1cc(Cl)c(Cl)c(Cl)c1Cl
inactive: all assays above

CC=C(C)C(C)=O
inactive: all assays above

CC1=CC=C(C(C)C)CC1
inactive: all assays above

CCC1(C)C(=O)N(Cl)C(=O)N1Cl (stereo not given)
inactive: all assays above

C=CC(=O)OCCCCCCCC(C)C
inactive: all assays above

CCCC(C)C(=O)OCC (stereo not given)
inactive: all assays above
